# RORgamma inh = inhibitors of mouse ROR gamma transcriptional activity; P51450; Drosophila S2 Gal4-RORgamma UAS-luciferase reporter, 20 h; Potency, µM (top dose mostly 53.6 µM), actives largely listed as inhibitors; 310,000 compounds, 5.4% hits; AID 2551; further: nearly all actives have a fitted effect of over 60% in size
# Target sequence (P51450 whole entry, looked up, the tested form may be a part): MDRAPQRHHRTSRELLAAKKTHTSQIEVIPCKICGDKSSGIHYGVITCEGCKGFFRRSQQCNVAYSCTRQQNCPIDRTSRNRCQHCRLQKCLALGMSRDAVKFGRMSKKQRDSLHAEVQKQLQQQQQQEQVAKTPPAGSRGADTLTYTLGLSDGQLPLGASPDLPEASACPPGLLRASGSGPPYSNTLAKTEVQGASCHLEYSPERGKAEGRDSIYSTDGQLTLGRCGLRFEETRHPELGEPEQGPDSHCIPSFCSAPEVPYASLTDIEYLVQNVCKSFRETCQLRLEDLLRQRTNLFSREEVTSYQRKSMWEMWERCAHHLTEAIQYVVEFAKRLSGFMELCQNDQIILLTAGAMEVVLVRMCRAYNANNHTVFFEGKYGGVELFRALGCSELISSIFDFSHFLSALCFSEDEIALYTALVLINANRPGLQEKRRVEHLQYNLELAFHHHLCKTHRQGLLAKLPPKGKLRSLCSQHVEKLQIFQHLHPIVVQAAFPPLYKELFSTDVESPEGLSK
#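 ROR gamma transcriptional activity was tracked as Gal4-UAS luciferase output in stably transfected Drosophila Schneider cells, with compound added 1 hr before 700 uM copper sulfate induction and a 20 hr ambient-temperature incubation.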
# TDP1 cell CPT = growth inhibition of DT40 Tdp1-/-;hTDP1 cells with camptothecin (screen for TDP1 inhibitors). AID 686979. chicken DT40 Tdp1-/-;hTDP1 cells + 20 nM CPT, ATP luminescence, 48 h. Potency, µM (titrated, usually from 46.2 µM), usual class: inhibitors. 420,000 compounds, 12% hits; further: nearly all actives have a fitted effect of over 55% in size
#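 Chicken DT40 Tdp1-/- cells complemented with human TDP1, 400 cells/well, exposed to compounds plus 20 nM camptothecin for at least 48 h at 37 C; viability read as ATP content by CellTiter-Glo luminescence.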
# DT40 TDP1 no CPT = qHTS for Inhibitors of human tyrosyl-DNA phosphodiesterase 1 (TDP1): qHTS in cells in absence of CPT; DT40 Tdp1-/- hTDP1 cells, no CPT, ATP luminescence, 48 h; Potency, µM (top dose mostly 46.2 µM), usual class: inhibitors; 420,000 compounds, 15% hits; further: nearly all actives have a fitted effect of over 55% in size
#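 Readout: luminescence from CellTiter-Glo after 30 min in the dark at RT. Cells: DT40 Tdp1-/- with stable hTDP1, 400/well. Exposure: compounds alone, ≥48 hr, 37 °C.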
# IL-1B inflam inh = inhibitors of inflammasome signaling (IL-1 beta secretion). THP-1 LPS/ATP IL-1B secretion, AlphaLISA, 16 h; active compounds read low. activity change, % at 57.5 µM. 360,000 compounds, 4.7% hits; in the data active means activity change below about -50%; inconclusive means mostly about -30% to -49%
#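 THP-1 cells pretreated 1 hr with compounds (up to 57.5 uM final), then stimulated with LPS (250 ng/mL final) plus ATP (1.25 mM final); secreted IL-1B measured by AlphaLISA after 16 hr, decreased signal indicating inhibition.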
# Gal4-VP16 FLuc = counter-screen for ROR gamma inhibitors: Gal4-VP16 reporter; Drosophila S2 Gal4-VP16 UAS-luciferase, luminescence, 20 h; Potency, µM (titrated, usually from 53.6 µM), hits mostly inhibitors; AID 2546; 310,000 compounds, 3.5% hits;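 further: Gal4-VP16 expression switched on by copper sulfate through the metallothionein promoter; nearly all actives have a fitted effect of over 50% in size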
# LDHA inh = blocks human lactate dehydrogenase A; P00338; 480,000 compounds, 0.15% hits; activity change, % (values are at about 110 or 230 µM); purified LDHA, NADH/diaphorase-resazurin fluorescence; active compounds read low; in the data active means activity change below about -30%; inconclusive means mostly about -25% to -30%
#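 LDH5 2 nM; NADH 0.06 mM, pyruvate 0.2 mM; 200 mM Tris pH 7.4, EDTA, Tween-20; 5 min RT. Detection: diaphorase 0.133 mg/mL + resazurin 37 µM, fluorescence ex540/em590 at 0 and 20 min; normalized to enzyme-free and DMSO wells.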
# Numbers stand for hits; n = inactive; u = inconclusive; x = no result shown; [ ] = remark or other dose. Hits are enriched below; roughly 18% of the tested compounds scored in any of these assays. Unless noted, the call rests on the fitted dose curve; in most records, active means well fitted curve in the direction sought with a large enough effect; inconclusive means small, poorly fitted or top-dose-only effect, or another doubt; inactive means no such curve, though single readings can be large; an effect the other way counts as inactive or inconclusive.
SMILES,RORgamma inh,TDP1 cell CPT,DT40 TDP1 no CPT,IL-1B inflam inh,Gal4-VP16 FLuc,LDHA inh
COc1ccc(C)cc1NC(=S)NNC(=O)c1c(Br)cnn1C,2µM,n,u,n,n,n
CCC1CCc2sc(-c3nnc(SCC(=O)NC(C)(C)C)n3C)cc2C1 (stereo not drawn),x,x,x,x,x,n
CC(C)C[C@H](NC(=O)N1CCn2c1nc1ccccc12)C(=O)N1CCCCC1,n,u,20.6µM,n,n,n
O=C(c1ccc(Cl)cc1Cl)N(CCS(=O)(=O)N1CCCC1)Cc1ccncc1,x,x,x,x,x,n
COc1cc(CNC(C)(C)CO)cc(Br)c1OCc1ccc(Cl)cc1,n,u,u,-114.4,n,n
CCOC(=O)c1ccc(-n2c(O)c(/C=N/NC(=O)C3COc4ccccc4O3)c3ccccc3c2=O)cc1 (stereo not drawn),2.5µM,u,u,n,2.8µM,n
Cc1cc(C)c(NC(=O)CSc2nnc(SCC(=O)Nc3c(C)cc(C)cc3C)n2N)c(C)c1,n,14.6µM,u,n,n,n
COc1ccccc1N(C)S(=O)(=O)c1ccc(C(=O)Nc2ccc3nc(C)sc3c2)cc1,u,16.4µM,u,n,n,n
COC(=O)c1ccc(Cl)cc1NC(=O)N(Cc1ccc(C)o1)C1CCN(C(C)=O)CC1,x,u,14.6µM,x,x,n
Cn1c(=O)c2c(nc(CN3CCN(c4ccc(F)cc4)CC3)n2Cc2ccccc2F)n(C)c1=O,n,10.3µM,8.2µM,n,n,n
COc1cc(CC(=O)NC2CCCCCCC2)cc(OC)c1OC,x,x,x,x,x,n
COc1cc(Nc2cc(C)nc3nc(C)nn23)cc(OC)c1OC,n,u,n,n,12.6µM,n
Cc1nc(Nc2ccccc2Cl)sc1C(=O)Nc1ccccc1,n,18.4µM,20.6µM,u,n,n
O=C(COc1ccccc1)NNc1nc2ccccc2s1,5µM,u,n,n,11µM,n
COC(=O)CNC(c1ccccc1)c1cc(Br)ccc1NC(C)=O (stereo not drawn),n,n,n,n,n,n
CCOC(=O)c1oc2ccccc2c1COC(=O)CNC(=O)c1ccc2c(c1)OCO2,x,x,x,x,x,n
CN1CCC(N(C)CCN(C)C(=O)NCc2ccc(F)cc2)CC1,x,x,x,x,x,n
COc1ccc(S(=O)(=O)N2CCCCC2)cc1NC(=S)Nc1cccc(Cl)c1C,11µM,u,u,n,u,n
CCn1ncc(/C=N/NC(=O)c2ccc3c(c2)OCO3)c1C,n,u,u,n,n,n
COc1cccc(/C=N/NC(=O)CNC(=O)C2COc3ccccc3O2)c1O (stereo not drawn),0.355µM,5.8µM,3.66µM,n,0.447µM,n
COc1ccccc1C1NC(=S)NC2=C1CCc1ccccc12 (stereo not drawn),x,x,x,x,x,n
CN1CCN(c2nc3c(S(=O)(=O)c4ccc(Cl)cc4)nnn3c3ccsc23)CC1,x,u,u,x,x,n
Cc1ccc(C)c(-c2nn(-c3cc(N4CCN(CCO)CC4)ccc3[N+](=O)[O-])c(=O)c3ccccc23)c1,u,u,26µM,u,u,n
CC1=CCC2C(=O)N(Cc3ccccc3)C(=O)C2C1 (stereo not drawn),n,n,n,n,n,n
Cc1nc2ccc([N+](=O)[O-])cc2c(=O)n1Cc1ccc(F)cc1,u,u,u,n,n,n
SMILES,RORgamma inh,TDP1 cell CPT,DT40 TDP1 no CPT,IL-1B inflam inh,Gal4-VP16 FLuc,LDHA inh
Cc1cc2nc(/C(C#N)=C/c3ccc4c(c3)OCO4)[nH]c2cc1C,x,x,x,x,x,n
CC(C)CC1C(=O)N(Cc2cn(CCC3OCCCO3)nn2)CCS(=O)(=O)N1Cc1ccc(-c2cccc(N(C)C)c2)cc1 (stereo not drawn),x,n,n,n,x,n
CCc1ccc(-c2nc(CN3CCC(C(=O)NCCc4ccc(OC)c(OC)c4)CC3)c(C)o2)cc1,n,16µM,u,-54,n,n
CCc1ccccc1NC(=O)Cn1cnc2c1c(=O)n(C)c(=O)n2C,x,x,x,x,x,n
COc1ccccc1/C=N/NC(=O)NC12CC3CC(CC(C3)C1)C2,n,n,u,n,n,n
COc1cc(C(=O)Nc2ccc3c(c2)nc(CN2CCC(C)CC2)n3C(C)C)cc(OC)c1OC,x,x,x,x,x,n
COc1cccc(S(=O)(=O)Nc2c(NC3CCCCC3)c3ccccc3oc2=O)c1,x,x,x,x,x,n
O=C(O)c1cc(Br)ccc1NS(=O)(=O)c1cccc2nsnc12,n,n,n,n,n,-47
O=C(Nn1c(-c2ccc(Br)cc2)nc2ccccc2c1=O)c1cccnc1,n,u,23µM,n,n,n
Cc1onc(C(=O)N2CCOCC2)c1[N+](=O)[O-],n,n,n,n,n,n
CC(NC(=O)c1nn(C)c(=O)c2ccccc12)c1ccc(Cl)cc1 (stereo not drawn),x,x,x,x,x,n
CCOc1ccccc1Oc1c(C)oc2c(CN3CCN(CCO)CC3)c(O)ccc2c1=O,n,n,n,n,n,n
Cc1cc(-n2c(C)c3c(C)nnc(C)c3c2C)ccc1N,n,8.2µM,u,x,n,n
COc1cc(C#Cc2c(-c3cncn3C)n(C)c3ccc(-c4cnc(OC)nc4)cc23)cc(OC)c1,x,16µM,u,-58,x,n

# Bioassay records: PubChem BioAssay, National Center for Advancing Translational Sciences (NCATS)
